From the antibiotic and cytotoxicity screens of Wong et al. (2023)
Among all 39,000 compounds or so, about 500 (1.3%) were called active. The full list was thinned out, with actives kept by preference.

tested on: S. aureus RN4220; experiment: growth inhibition call (relative growth <= 0.2); details: 50 µM

Growth inhibition call, active:
CO[C@H]1C[C@H](O[C@@H]2/C(C)=C/C[C@@H]3C[C@@H](C[C@]4(CC[C@H](C)[C@@H](C5CCCCC5)O4)O3)OC(=O)[C@@H]3C=C(C)/C(=N/O)[C@H]4OC/C(=C\C=C\[C@@H]2C)[C@]43O)O[C@@H](C)[C@@H]1O
CCCCCCCCCC(=O)N[C@@H](Cc1c[nH]c2ccccc12)C(=O)N[C@H](CC(N)=O)C(=O)N[C@@H](CC(=O)O)C(=O)N[C@@H]1C(=O)NCC(=O)N[C@@H](CCCN)C(=O)N[C@@H](CC(=O)O)C(=O)N[C@H](C)C(=O)N[C@@H](CC(=O)O)C(=O)NCC(=O)N[C@H](CO)C(=O)N[C@@H]([C@H](C)CC(=O)O)C(=O)N[C@@H](CC(=O)c2ccccc2N)C(=O)O[C@@H]1C
CO[C@H](CN(C)C(=O)C1CCOCC1)[C@H](C)CN(C(=O)Nc1ccc(C(F)(F)F)cc1)[C@@H](C)CO
[N-]=[N+]=NCCOCCNC(=O)CCCOc1ccc(CS(=O)c2nnc(-c3ccc(F)cc3)o2)nc1 (stereo not drawn)
C[C@@H](OC[C@@]1(c2ccccc2)CC[C@]2(CCC(=O)N2)CN1)c1cc(C(F)(F)F)cc(C(F)(F)F)c1
Cc1onc(-c2c(Cl)cccc2Cl)c1C(=O)NC1C(=O)N2C1SC(C)(C)C2C(=O)[O-].[Na+] (stereo not drawn)
O=C(O)C1C(=CCO)OC2CC(=O)N21.[LiH] (stereo not drawn)
NC(=O)NN=Cc1ccc([N+](=O)[O-])o1

Growth inhibition call, inactive:
COc1ccc(CNC(=O)C[C@H]2CC[C@@H]3[C@@H](COc4ccc(NC(=O)C(C)C)cc4C(=O)N3C)O2)cc1
Cn1c(=O)c2cn3ncccc3c2n(C)c1=O
C[C@@H]1CN([C@H](C)CO)C(=O)c2cccc(NS(=O)(=O)c3ccc(F)cc3)c2O[C@H]1CN(C)S(=O)(=O)c1cccs1
CC1OC(OC2C(Oc3cc(O)c4c(c3)OC(c3ccc(O)cc3)CC4=O)OC(CO)C(O)C2O)C(O)C(O)C1O (stereo not drawn)
CN1C=C(C(=O)OCCS(C)(=O)=O)C(C(=O)OCCS(C)(=O)=O)=CC(CCCO)=C[C@@H]1C1CC1
COc1ccc(S(=O)(=O)N(C)C[C@@H]2Oc3c(NC(=O)NC(C)C)cccc3C(=O)N([C@@H](C)CO)C[C@@H]2C)cc1
Cc1ccc(S(=O)(=O)N(C)C[C@H]2OCCCC[C@@H](C)Oc3ccc(NC(=O)c4ccccc4)cc3C(=O)N([C@@H](C)CO)C[C@@H]2C)cc1
CNc1ncnc2c1ncn2[C@@H]1O[C@H](CO)[C@@H](O)[C@H]1O
C[C@@H]1CCCCO[C@H](CN(C)C(=O)Nc2ccc(C(F)(F)F)cc2)[C@@H](C)CN([C@H](C)CO)C(=O)c2cc(NC(=O)Cc3ccccc3)ccc2O1
COc1nc(N)nc2c1ncn2[C@@H]1O[C@H](CO)[C@@H](O)[C@@H]1O
Cc1ccc(S(=O)(=O)Nc2ccc3c(c2)CC(=O)N([C@@H](C)CO)C[C@H](C)[C@H](CN(C)S(=O)(=O)c2c(C)noc2C)O3)cc1
Cc1cc(=O)n2nc(CC(=O)NCCCn3c(C)cccc3=O)nc2[nH]1
CC1=C(C(=O)O)N2C(=O)[C@H](NC(=O)[C@@H](N)c3ccccc3)[C@H]2SC1
Cc1cccnc1[C@@H](NC(=O)C1CCN(Cc2ccc(Oc3ccccc3)cc2)CC1)c1ccc(F)cc1
Cc1ccc(-c2c[nH]c(=S)[nH]2)cc1
COc1ccc(NC(=O)Nc2ccc3c(c2)C(=O)N([C@@H](C)CO)C[C@@H](C)[C@@H](CN(C)Cc2ccc(C(F)(F)F)cc2)O3)cc1
C[C@H](CO)N1C[C@H](C)[C@@H](CN(C)C(=O)C2CCCCC2)OCCCC[C@H](C)Oc2ccc(NC(=O)Nc3ccc(C(F)(F)F)cc3)cc2C1=O
C[C@H](CO)N1C[C@H](C)[C@@H](CN(C)Cc2ccc(Oc3ccccc3)cc2)Oc2ccc(NC(=O)c3ccncc3)cc2C1=O
CN1C(=O)c2cc(NS(C)(=O)=O)ccc2OC[C@H]2O[C@H](CC(=O)N3CCOCC3)CC[C@H]21
CC(C)C#Cc1cnc2c(c1)C(=O)N([C@@H](C)CO)C[C@@H](C)[C@H](CN(C)C(=O)c1ccc3c(c1)OCO3)O2
COCC#Cc1cnc2c(c1)C(=O)N([C@H](C)CO)C[C@@H](C)[C@H](CN(C)C(=O)Nc1ccc(OC)cc1)O2
O=C(O)c1ccc(S(=O)(=O)N(Cl)Cl)cc1
CC(C)CC#Cc1ccc2c(c1)O[C@H](CN(C)S(=O)(=O)c1ccc(F)cc1)[C@H](C)CN([C@H](C)CO)S2(=O)=O
C=CCNC1=C2C[C@H](C)C[C@H](OC)[C@@H](O)[C@H](C)/C=C(\C)[C@H](OC(N)=O)[C@H](OC)/C=C/C=C(\C)C(=O)NC(=CC1=O)C2=O
CCCNC(=O)N1C[C@@H](O)COC[C@H]2O[C@@H](CC(=O)N3CCN(C)CC3)CC[C@@H]21
Cn1cnc(CCNC(=O)C[C@@H]2CC[C@H]3[C@@H](COC[C@H](O)CN3C(=O)Nc3ccc(Cl)cc3)O2)c1
CC(=O)Oc1cccc(O)c1
O=C(C[C@H]1CC[C@@H]2[C@H](COC[C@@H](O)CN2C(=O)Nc2ccc(Cl)cc2)O1)NC1Cc2ccccc2C1
O=C(C[C@H]1CC[C@H]2[C@@H](COC[C@H](O)CN2S(=O)(=O)c2ccccc2)O1)N1CCOCC1
NCCCCCNC(=O)[C@@H]1C[C@@H]2C(=O)N[C@@H](CCCCN)C(=O)N2[C@@H]1c1cccc(OCCO)c1
